# Screens deposited in PubChem BioAssay by National Center for Advancing Translational Sciences (NCATS).
# Only some compounds are listed: those with a hit (about 7.4% of all), similar ones and a draw of the others.
# FLuc modulator = firefly luciferase modulation, counter-screen for miR-21 project. AID 588342. 360,000 compounds, 6.9% hits. P08659. Potency, µM (highest dose often 57.5 µM), for the others: at the top dose activity change, negative = inhibition, actives largely listed as inhibitors. purified FLuc, Km substrates, luminescence inhibition;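 also: plate controls were vehicle for no effect and reference inhibitor for full effect; nearly all actives have a fitted effect of over 55% in size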
# Target sequence (P08659 whole entry, looked up): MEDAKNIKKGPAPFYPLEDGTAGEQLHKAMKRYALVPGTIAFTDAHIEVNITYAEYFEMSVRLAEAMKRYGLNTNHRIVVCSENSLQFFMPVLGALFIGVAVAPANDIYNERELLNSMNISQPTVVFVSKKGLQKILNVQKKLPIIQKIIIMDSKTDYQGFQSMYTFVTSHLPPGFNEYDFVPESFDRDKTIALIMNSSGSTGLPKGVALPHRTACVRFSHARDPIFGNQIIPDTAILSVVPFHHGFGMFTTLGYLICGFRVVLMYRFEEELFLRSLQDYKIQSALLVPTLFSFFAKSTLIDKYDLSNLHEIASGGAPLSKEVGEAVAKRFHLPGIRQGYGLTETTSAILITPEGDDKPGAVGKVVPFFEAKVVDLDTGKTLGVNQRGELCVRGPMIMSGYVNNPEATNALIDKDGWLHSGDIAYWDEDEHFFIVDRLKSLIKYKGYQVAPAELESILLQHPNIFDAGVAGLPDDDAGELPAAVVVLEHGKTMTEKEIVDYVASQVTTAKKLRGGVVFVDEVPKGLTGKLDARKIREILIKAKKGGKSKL
#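 Purified P. pyralis luciferase, 10 nM final, with Km-level 10 uM D-luciferin and 10 uM ATP in 50 mM Tris acetate pH 7.5, 10 mM Mg acetate, 0.01% Tween-20, 0.05% BSA; 6-point qHTS titration about 60 µM downward; luminescence read.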
# NPC1 prom act = activates the NPC1 promoter | Huh7 NPC1 promoter luciferase reporter, 24 h | Potency, µM (series often up to 9.22 µM), without a hit: at the top dose activation, usual class: activators | 320,000 compounds, 2.4% hits | AID 485313; also: % of control where 0% means no effect; nearly all actives have a fitted effect of over 60% in size
#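 Cells: Huh7 expressing luciferase under the NPC1 promoter, 1500/well. Seeded 2 h, compound added, incubated 24 h at 37 °C. Luciferase reagent, 10 min ambient, then luminescence.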
# ELG1 genotoxic = induces genotoxicity in HEK293T cells with luciferase-tagged ELG1; 330,000 compounds, 1.3% hits; HEK293T ELG1-luciferase reporter, luminescence, 16 h; Potency, µM (titrated, usually from 46 µM), for the others: top-dose activity change, positive = activation, hits mostly activators; also: % of control where 0% means no effect; nearly all actives have a fitted effect of over 60% in size
#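 Reporter readout depends on ELG1 protein level, which increases with genetic stress. After 16 hr compound exposure at 37 °C, luciferase activity was quantified using ONE-Glo.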
# Rab9 prom act = Rab9 promoter activation. Potency, µM (titrated, usually from 9.22 µM), inactives show top-dose activation, negative = inhibition, actives largely listed as activators. Huh7 Rab9 promoter-luciferase reporter, luminescence, 24 h. 320,000 compounds, 2.8% hits; also: % of control where 0% means no effect; nearly all actives have a fitted effect of over 60% in size
#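 Quantitative HTS format; Huh7 Rab9-luciferase reporter cells (1500/well) receive compound 2 h post-plating, incubate 24 h at 37 °C, then get luciferase reagent for 10 min before luminescence reading.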
# KinaseGlo FLuc = Kinase-Glo luciferase inhibition (counter-screen) | Q27757 | AID 1379 | Kinase-Glo luciferase, ATP luminescence, 8 min | Potency, µM (highest dose often 38.3 µM), inactives show top-dose activity change, negative = inhibition, hits mostly inhibitors | 200,000 compounds, 0.28% hits; also: % is scaled to controls: 0 for no effect and ±100 for the full control effect; nearly all actives have a fitted effect of over 60% in size
#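 Compound is pinned into ATP-containing buffer (10 uM ATP, imidazole pH 7.2, 7 mM MgCl2). Kinase-Glo luciferase reagent is then added. Light output is recorded following an 8-min room-temperature incubation.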
# SMN2 splice enh = enhancers of SMN2 splice variant expression; HEK293 SMN2-luciferase splicing reporter, luminescence, 30-36 h; AID 1458; Potency, µM (doses to about 46.1 µM), inactives show at the top dose activity change, positive = activation, usual class: activators; 210,000 compounds, 2.8% hits; also: % of control where 0% means no effect; nearly all actives have a fitted effect of over 55% in size
#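 HEK293 cells carry an SMN2 minigene-luciferase reporter in which exon 7 inclusion puts luciferase in frame. Cells were seeded at 2000 cells/well, attached for 10-12 hours, then exposed to compounds for 30-36 hours at 37C before ONE-Glo luminescence.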
# * hit, by the source's call; ? = inconclusive; / = no result given; [ ] = remark or other dose. Calls follow the shape of the dose curve; as a rule, active = well fitted curve in the direction sought with a large enough effect; inconclusive = small, poorly fitted or top-dose-only effect, or another doubt; inactive = no such curve, though single readings can be large; an effect the other way counts as inactive or inconclusive. Potency is read from the fitted curve at half-maximal effect.
SMILES,FLuc modulator,NPC1 prom act,ELG1 genotoxic,Rab9 prom act,KinaseGlo FLuc,SMN2 splice enh
CC(=O)Nc1cc(-c2nc3ccccc3o2)ccc1Cl,17µM*,15%,?,?,/,/
COc1ccc(/C=N/NC(=O)c2ccc3c(c2)OCCO3)cc1[N+](=O)[O-],1%,8%,12%,-1%,0%,-6%
Cc1cc(C)cc(OCC(=O)Nc2nc3c(s2)CC(C(C)(C)C)CC3)c1 (stereo not given),12µM*,/,/,/,/,/
CN(C)c1oc(/C=C/c2ccccc2)nc1C#N,17µM*,?,?,?,-5%,13µM*
C/C(=N\NC(=O)c1n[nH]c2c1CCC2)c1ccco1,2.7µM*,?,?,0.5µM*,/,/
Cn1cccc1CNC(=O)Nc1ccc(Cl)c(Cl)c1,8.5µM*,4µM*,?,3.2µM*,-10%,?
COc1ccc(Nc2nc(NCC3CCCO3)c3ccccc3n2)c(OC)c1 (stereo not given),24µM*,-3%,-21%,-6%,0%,-44%
COc1ccccc1NC(=O)c1ccc2c(c1)OCO2,15µM*,2.5µM*,10µM*,4µM*,/,/
N/C(=N\OC(=O)CCC1CCCC1)c1cccnc1,13µM*,-1%,6%,0%,-3%,15%
ClC1=C(Cl)C(Cl)(Cl)C(Cl)=C1Cl,/,/,/,/,/,0%
Cc1c(C(=O)Oc2cccc3ccccc23)cnn1-c1ccccc1,9.5µM*,22%,8.9µM*,?,-6%,?
CC(C)Oc1ccc(C(=O)N(Cc2ccco2)Cc2cccs2)cc1,-18%,/,/,/,/,-1%
CCN(Cc1nc(-c2cccc(C)c2)no1)S(=O)(=O)c1ccc(C)cc1,-11%,/,/,/,/,-8%
CC(C)CCN1C(=O)c2ccc(C(=O)Nc3ccccc3C(=O)O)cc2C1=O,21µM*,4%,4%,0%,/,/
COc1ccc(NC(=O)c2cnn(-c3ccccc3)c2C)c(OC)c1,?,-5%,4%,6%,/,/
Cc1cccc(-c2nc(-c3ccncc3)no2)c1,3µM*,1.6µM*,9.2µM*,1.4µM*,/,/
Cc1cccc(Nc2nc(-c3ccc(O)cc3O)cs2)n1,13µM*,3.2µM*,?,4µM*,/,/
Fc1ccccc1NC(=S)Nc1ccc(Br)cc1,?,-4%,0%,2%,/,/
Cc1ccc(OCC(=O)Nc2ccncc2)cc1,13µM*,0%,5%,0%,/,/
Cc1ccccc1OCc1nc2c3cnn(-c4cccc(F)c4)c3ncn2n1,0%,/,/,/,/,12%
CCCCc1ccc(NC(=O)CSCc2cc(=O)[nH][nH]2)cc1,12µM*,-3%,4%,-2%,-4%,16%
O=C(Sc1ccc(Cl)cc1)c1cccc(Cn2cc(C(F)(F)F)ccc2=O)c1,-4%,2%,-5%,-1%,/,/
Cc1ccc(CSc2n[nH]c(N)n2)cc1,2%,0%,2%,-1%,-4%,/
COc1ccc(-n2c(=O)c3c4c(sc3n(Cc3ccc(C(C)(C)C)cc3)c2=O)CCC4)c(OC)c1,1%,/,/,/,/,?
Cc1ccc(C(=O)CSc2ncnc3ccccc23)o1,13µM*,4µM*,12%,4µM*,-18%,11%
SMILES,FLuc modulator,NPC1 prom act,ELG1 genotoxic,Rab9 prom act,KinaseGlo FLuc,SMN2 splice enh
S=C(NCCc1ccccc1)NCc1cccs1,?,?,?,?,-3%,10µM*
O=c1c2ccccc2nc(N2CCN(c3cccc(Cl)c3)CC2)n1-c1ccccc1,5%,/,/,/,/,-51%
CC(=O)/C=C(\C)N=Nc1c(O)[nH]c2ccccc12,13µM*,-1%,8%,-1%,/,/
CC(=O)N[C@H](Cc1ccc(O)cc1)C(=O)O,/,/,/,/,-3%[7.66 µM],-6%[9.22 µM]
CCOc1ccc(NCc2cccn2-c2nnc(N3CCC(C(=O)NCCc4ccc(OC)c(OC)c4)CC3)s2)cc1,-14%,/,/,/,/,-35%
Oc1ccc(/C=N/Nc2nc(-c3cccnc3)nc3ccccc23)c(O)c1,4.8µM*,-1%,-3%,4%,/,/
